Screening results deposited in PubChem by several laboratories.
Shown are actives, neighbours in structure and some others; about 1.6% of the full set was active somewhere.
ABCB6 inh MLPCN – human ABCB6 transporter inhibition | fluorescence ratio to DMSO, % at 10 µM | AID 602162 | Q9NP58 | K562-ABCB6 porphyrin accumulation, flow cytometry, 1 h; stronger effect = lower value | 0.19% of 360,000 active;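 active = fluorescence ratio to DMSO below 75%, the collection mean minus 3 SD; inconclusive = too few cells collected in the well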;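 note: signal is porphyrin accumulated inside mitochondria; 100% equals median channel fluorescence of DMSO control wells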
Target sequence (Q9NP58 whole entry, looked up): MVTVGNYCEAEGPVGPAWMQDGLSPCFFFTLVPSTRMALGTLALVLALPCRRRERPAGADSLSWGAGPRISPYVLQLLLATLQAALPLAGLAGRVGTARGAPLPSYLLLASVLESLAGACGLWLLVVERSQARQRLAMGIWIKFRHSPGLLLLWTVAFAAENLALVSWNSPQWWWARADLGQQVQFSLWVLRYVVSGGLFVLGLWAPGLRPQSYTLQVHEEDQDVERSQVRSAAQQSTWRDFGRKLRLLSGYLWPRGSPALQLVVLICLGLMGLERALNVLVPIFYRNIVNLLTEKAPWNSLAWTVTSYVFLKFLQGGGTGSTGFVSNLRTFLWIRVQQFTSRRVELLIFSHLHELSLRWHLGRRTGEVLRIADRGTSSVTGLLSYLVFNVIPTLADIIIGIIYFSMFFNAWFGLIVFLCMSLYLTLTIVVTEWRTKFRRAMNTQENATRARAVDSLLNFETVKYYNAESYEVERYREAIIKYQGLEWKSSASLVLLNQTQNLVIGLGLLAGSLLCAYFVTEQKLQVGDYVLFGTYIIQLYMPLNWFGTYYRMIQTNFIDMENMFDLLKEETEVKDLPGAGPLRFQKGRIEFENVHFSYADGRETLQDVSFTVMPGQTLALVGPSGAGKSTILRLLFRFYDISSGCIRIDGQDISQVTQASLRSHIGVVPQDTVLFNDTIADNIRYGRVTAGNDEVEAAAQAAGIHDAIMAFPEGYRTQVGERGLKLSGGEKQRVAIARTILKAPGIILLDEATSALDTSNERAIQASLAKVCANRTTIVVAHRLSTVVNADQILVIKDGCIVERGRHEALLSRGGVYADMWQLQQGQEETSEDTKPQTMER
RAD54 inh – blocks human RAD54 Holliday junction branch migration; AID 602329; FAM/BHQ fluorescence; inhibition, % at 10.4 µM; 0.14% of 360,000 active; Q92698;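 active = mean normalized replicate activity at least 40 and at least half of replicates scoring 40 or more; inconclusive = only one of the two criteria met; inactive = mean below 40 and under half of replicates reaching 40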;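 note: 0% = median of neutral control wells and 100% = median of positive control wells; inhibitors cause a drop in the FAM fluorescence signal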
Glyco luc inh – blocks N-linked glycosylation in D54 reporter cells; D54 ERlucT glycosylation luciferase reporter, 24 h; percent of 100 nM tunicamycin response; reporter increase, % at 12.5 µM; 0.23% of 360,000 active;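 active = mean luciferase reporter signal, scaled so untreated is 0 and the glycosylation-blocking control 100, at or above a set limit in every replicate; inconclusive = mean reaches the limit but not every replicate does; inactive = mean below the limit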;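 note: luciferase carries N-glycosylation sites so blocking glycosylation raises the light; 0% = median of neutral control wells and 100% = median of 100 nM tunicamycin wells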
Myeloid diff MLP – promotes myeloid progenitor differentiation. ER-HoxA9 myeloid progenitors, lysozyme-GFP differentiation, flow cytometry. calls only at 10 µM. 1% of 360,000 active;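 active = normalized GFP-positive differentiation at or above the plate's own cutoff, the solvent-only control mean plus 3 SD; inconclusive = no clear call, values can overlap the other calls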;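 note: cells exposed to compound for four days before flow analysis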
Vif inh – HIV Vif inhibition. HEK293T cells, Vif self-association by quenched fluorescence, imaging, 24 h. inhibition, % at 7.49 µM. 0.35% of 340,000 active. AID 602346; in the data active = inhibition above about 50%, passing the limit was not always enough; inconclusive = no clear call, values can overlap the other calls; inactive = below about 31%
* = called active by the depositor; i = inactive; ? = inconclusive; . = no result shown; + = active, no number.

SMILES	ABCB6 inh MLPCN	RAD54 inh	Glyco luc inh	Myeloid diff MLP	Vif inh
CCOC(=O)c1cc(NC(=O)C2C3C=CC(O3)C2C(=O)O)cc(C(=O)OCC)c1 (stereo unspecified)	95	0	-1	i	-6
CCN(CC)c1ccc(/C=C/C(=O)C2C(=O)C=C(C)OC2=O)cc1 (stereo unspecified)	i	.	3	+	i
C/C=C(\C)C(=O)NCCN1C2=NC[C@H](C)N2C[C@@H]1Cc1ccc(OC)cc1	98	1	0	i	-3
CN(C)CCCNC(=O)[C@@H]1[C@@H](CO)[C@@H]2Cn3c(ccc(-c4ccccc4)c3=O)[C@H]1N2C(=O)CC1CC1	.	14	.	.	.
C[C@H](O)C#Cc1cnc2c(c1)C(=O)N([C@H](C)CO)C[C@@H](C)[C@H](CN(C)C(=O)c1ccccc1F)O2	.	-6	.	.	.
COC(=O)C[C@H]1CC[C@H]2[C@@H](COc3ccc(NC(=O)Nc4ccccc4C)cc3C(=O)N2C)O1	.	-3	.	.	.
CCCN(CCC)C(=O)Cn1c(=O)c2sccc2n2c(=S)sc(-c3ccccc3)c12	432	-3	-1	+	38
CC[C@@]1(c2ccccc2OC)ON(c2ccccc2C(F)(F)F)C1=O	103	3	43*	i	-10
CCC(=O)N1[C@H](C(=O)Nc2ccccc2)[C@@H](CO)[C@@H]2Cn3c(ccc(C4=CCCC4)c3=O)[C@@H]21	.	-5	.	.	.
N=C1c2ccccc2CN1c1ccc(S(=O)(=O)N2CCCCC2)cc1	117	.	0	+	11
COc1ccccc1CNC(=O)C[C@@H]1CC[C@@H]2[C@H](COC[C@H](O)CN2C(=O)Nc2ccc(C(F)(F)F)cc2)O1	.	0	.	.	.
COCC(=O)Nc1ccc2c(c1)[C@H]1C[C@@H](CC(=O)NCCN3CCCCC3)O[C@H](CO)[C@H]1O2	.	-7	.	.	.
COc1cccc(CNc2ccc3c(c2)CCC3)c1	136	7	-7	i	60*
C[C@@H]1CN([C@@H](C)CO)C(=O)c2cc(NS(=O)(=O)c3ccc(Cl)cc3)ccc2O[C@H]1CN(C)CC1CC1	.	-2	.	.	.
C[C@H](CO)N1C[C@H](C)[C@H](CN(C)Cc2ccc(Oc3ccccc3)cc2)Oc2ccc(NC(=O)c3ccncc3)cc2CC1=O	.	-7	.	.	.
Cc1ccc(S(=O)(=O)NC2CCC(C(=O)O)CC2)cc1 (stereo unspecified)	100	-7	0	+	2
COc1ccc(NC(=S)N2CCC(c3nc4ccccc4[nH]3)CC2)c(OC)c1	66*	-4	3	i	?
COc1ccc(NC(=O)CSc2nnc(-c3ccco3)c(-c3ccco3)n2)cc1OC	97	2	-4	i	-15
O=C(COc1ccccc1Br)NCc1ccccn1	102	2	-1	i	3
CC(C)NC(=O)N(C)C[C@@H]1Oc2ncc(-c3ccc(C(=O)N(C)C)cc3)cc2C(=O)N([C@H](C)CO)C[C@@H]1C	.	-15	.	.	.
O=C(C[C@@H]1CC[C@@H]2[C@H](COC[C@@H](O)CN2C(=O)c2cnccn2)O1)N1CCN(c2ccccc2)CC1	.	-4	.	.	.
CC1(C)N=C(N)N=C(N)N1c1ccc(F)cc1F	97	-3	2	+	0
Cc1ccc(Cc2cnc(NC(=O)/C(C#N)=C/c3ccc(-c4ccc([N+](=O)[O-])cc4)o3)s2)cc1	155	-5	2	i	89*
CO[C@@H]1CN(C)C(=O)c2ccc(NS(C)(=O)=O)cc2OC[C@@H](C)N(C(=O)C2CC2)C[C@@H]1C	.	13	.	.	.
O=C(O)CSCC(=O)Nc1ccc(Cl)cc1C(F)(F)F	100	.	2	i	2
SMILES	ABCB6 inh MLPCN	RAD54 inh	Glyco luc inh	Myeloid diff MLP	Vif inh
CCCCN(C(=O)C1CCN(C(=O)c2ccccc2C)CC1)c1c(N)n(CCC)c(=O)[nH]c1=O	99	.	4	i	6
CCc1nc2ccc(C(=O)Nc3cccc(NS(C)(=O)=O)c3)cn2c1N(C=O)CCC(C)C	i	-3	2	+	4
COc1ccc(OC)c(C2C3CN(C(C)C)CC=C3C(C#N)=C(N)C2(C#N)C#N)c1 (stereo unspecified)	101	-30	1	i	95*
C[C@H](CO)N1C[C@H](C)[C@@H](CN(C)Cc2cncnc2)Oc2ncc(C#Cc3ccccn3)cc2C1=O	.	-13	.	.	.
O=S(=O)(N[C@@H]1CC[C@@H](CCNS(=O)(=O)c2ccccc2Cl)O[C@@H]1CO)c1ccccc1	.	-3	.	.	.
Nc1cccc2c(O)cccc12	99	.	4	+	-10
Nc1ccc(S(=O)(=O)c2ccc(N)nc2)cc1	98	14	-2	i	57*
Cc1ccc(-c2nc3cc(NC(=O)C(C)C)ccc3o2)cc1	94	9	-9	+	-4
COc1cc(NC(=O)CCc2nnc3ccc(N4CCC(C)CC4)nn23)cc(OC)c1	101	13	4	i	7
CCCCOc1ccc2c(c1)/C(=C(\C(Cl)=C(Cl)Cl)[N+](=O)[O-])N2	283	-8	2	+	26
Cc1noc(C)c1S(=O)(=O)N(C)C[C@@H]1Oc2ccc(NC(=O)Cc3ccccc3)cc2CC(=O)N([C@@H](C)CO)C[C@@H]1C	.	1	.	.	.
CC(=O)n1cc(C2CC(=O)OC3=C2CC(=O)C(C)(C)C3)c2ccccc21 (stereo unspecified)	96	-2	5	i	3
C=CCn1c(=S)[nH]c2nc3c(cc2c1=O)CCCC3	70*	8	0	i	-10
COc1ccc(CC(NC(C)=O)C(=O)NC2CCN(C(=O)c3ccccc3F)CC2)cc1 (stereo unspecified)	94	6	-1	i	70*
CO[C@@H]1CN(C)C(=O)c2ccc(NC(=O)c3nc4ccccc4s3)cc2OC[C@@H](C)N(Cc2ccncc2)C[C@H]1C	.	2	.	.	.
COc1ccccc1CNC(=O)C[C@H]1C[C@H]2c3cc(NC(=O)NC4CCCC4)ccc3O[C@H]2[C@H](CO)O1	.	9	.	.	.
CO[C@H]1CN(C)C(=O)c2ccc(NC(=O)c3cnccn3)cc2OC[C@@H](C)N(C)C[C@H]1C	.	2	.	.	.
Cc1cc(/C=C2\SC(=S)NC2=O)c(C)n1-c1ccc(O)cc1	102	.	-7	i	18
COc1ccccc1CNC(=O)C[C@H]1CC[C@@H](NC(C)=O)[C@@H](CO)O1	.	-8	.	.	.
CC(=O)NC(c1cccc(F)c1)c1nc(-c2ccccc2C)cs1 (stereo unspecified)	94	10	19	i	0
COc1ccc(C(=O)Nc2ccccc2C(=O)NCCN2CCOCC2)cc1OC	98	-2	1	+	7
C[C@@H]1CN([C@H](C)CO)C(=O)Cc2cc(NS(=O)(=O)c3cccs3)ccc2O[C@H]1CN(C)Cc1ccc(C(=O)O)cc1	.	-2	.	.	.
O=C(O)c1ccc(/C=C2/SC(=S)N(Cc3ccccc3)C2=O)cc1	129	-4	2	+	-9
CC(=O)N1C[C@@H]2[C@H](c3ccccc31)[C@H](CO)N2C(=O)c1ccc(F)cc1	.	11	.	.	.
O=C(NCCC1=CCCCC1)C1CCC(=O)N(Cc2ccc(Cl)cc2)C1 (stereo unspecified)	98	0	-1	+	4
O=C(C[C@H]1CC[C@H]2[C@@H](COC[C@@H](O)CN2C(=O)c2cnccn2)O1)NCc1ccc(F)cc1	.	-1	.	.	.
CCOc1ccc2nc3cc(NCc4ccc(OC)cc4)ccc3c(N)c2c1	243	10	-21	+	.
Nc1ccn([C@@H]2O[C@H](CO)[C@@H](O)[C@@H]2O)c(=O)n1	100	-1	-2	?	-14
